Inconclusive results are not listed. The source made the active and inactive calls. Calls come from the whole dose curve; as a rule, active = well fitted curve in the direction sought with a large enough effect; inconclusive = small, poorly fitted or top-dose-only effect, or another doubt; inactive = no such curve, though single readings can be large; an effect the other way counts as inactive or inconclusive.
Tests used:
[1] = target: Glutathione peroxidase 1 (Homo sapiens) (UniProt P07203); assay: Primary qHTS Assay for Inhibitors of Recombinant Selenoprotein Glutathione Peroxidase 1 (GPX1) (AID 1845191); note: nearly all actives have a fitted effect of over 65% in size; note: potency is the fitted concentration of half-maximal effect; for activity, negative = inhibition: % is set by controls: 0 for no effect and ±100 for the full control effect
In short: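 GR-coupled readout: NADPH consumption tracked by fluorescence, ex 340/em 450 nm, at t=0 and after 15 min at RT. Final mix 10 nM GPX1, 1 mM GSH, 0.5 mM CHP, 0.5 mM NADPH, 100 nM GR, 0.01% BSA, following 30 min enzyme–compound preincubation.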

[2] = target: Phospholipid hydroperoxide glutathione peroxidase GPX4 (Homo sapiens) (UniProt P36969); assay: Primary qHTS Assay for Inhibitors of Recombinant Selenoprotein Glutathione Peroxidase 4 (GPX4) (AID 1845192); note: nearly all actives have a fitted effect of over 65% in size; note: potency is the fitted concentration of half-maximal effect; for activity change, negative = inhibition: series mostly up to about 50 µM; % is set by controls: 0 for no effect and ±100 for the full control effect
In short: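 Steps: GPX4 plus compound, 30 min RT; add GR/GSH/NADPH master mix; start with cumene hydroperoxide; read 340/450 nm fluorescence at 0 and 15 min. Finals were 200 nM GPX4, 1 mM GSH, 0.5 mM CHP, 0.5 mM NADPH, 100 nM GR.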

[3] = target: Luciferin 4-monooxygenase (Photinus pyralis) (UniProt P08659); assay: Primary firefly luciferase (FLuc) qHTS assay for identification of artifact compounds. (AID 1845220); note: nearly all actives have a fitted effect of over 60% in size;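 for activity change, negative = inhibition: series mostly up to about 54 µM; plate controls were DMSO vehicle for no effect and no enzyme for full effect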
In short: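 Titrated compounds were incubated 15 min at RT, protected from light, with luciferin and ATP at 10 uM; reaction started with 10 nM FLuc, luminescence imaged at 5 min, and concentration-response fitted by Hill equation.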

[4] = Primary fluorescence-based thiol-reactive (MSTI) qHTS assay for identification of artifact compounds. (AID 1845221);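 note: series mostly up to about 54 µM; thiol-reactive compounds lower the probe fluorescence signal; nearly all actives have a fitted effect of over 65% in size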
In short: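 MSTI probe at 4 uM final in 2% DMSO/PBS pH 7.4; compounds, 1 h at room temperature in dark. Fluorescence Ex/Em 525/598 nm, normalised to Acetyl-MSTI and MSTI, fitted to 4-parameter Hill.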

[5] = system: Nanoluciferase (engineered Oplophorus gracilirostris luciferase); assay: Primary Nanoluciferase (NLuc) qHTS assay for identification of artifact compounds. (AID 1845222);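 note: NLuc secreted into diluted conditioned medium of S16 cells; series mostly up to about 54 µM; 0% = DMSO and -100% = no enzyme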
In short: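 qHTS format, against NLuc in S16 cell-conditioned medium. Nano-Glo substrate 1:100 was added after 15 min at room temperature. Luminescence was taken after a further 5 min.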

Glutathione peroxidase 1 (Homo sapiens), sequence (P07203 whole entry, looked up): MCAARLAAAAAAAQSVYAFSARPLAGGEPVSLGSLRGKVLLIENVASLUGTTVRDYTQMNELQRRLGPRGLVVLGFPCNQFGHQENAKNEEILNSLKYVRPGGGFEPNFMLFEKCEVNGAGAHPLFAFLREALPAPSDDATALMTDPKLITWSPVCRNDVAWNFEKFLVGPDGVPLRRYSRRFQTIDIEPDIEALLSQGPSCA
Phospholipid hydroperoxide glutathione peroxidase GPX4 (Homo sapiens), sequence (P36969 whole entry, looked up): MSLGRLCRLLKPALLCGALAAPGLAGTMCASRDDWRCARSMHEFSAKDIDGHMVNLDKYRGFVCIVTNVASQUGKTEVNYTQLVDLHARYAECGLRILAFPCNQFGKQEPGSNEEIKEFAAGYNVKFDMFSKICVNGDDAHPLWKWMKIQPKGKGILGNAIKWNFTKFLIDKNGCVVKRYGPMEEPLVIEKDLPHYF

CCc1cccc(CC)c1-n1c(C=C(C)C)c(C(=O)N2CCNCC2)cc(-c2nc(-c3ccc(C(F)(F)F)cc3)cs2)c1=O
inactive: Potency [1] | Potency [2] | Potency [3] | Potency [4] | Potency [5]

CC(C)=CCC/C(C)=C/COCC1OC(n2ccc(=O)[nH]c2=O)C(O)C1O (stereo not given)
inactive: Potency [1] | Potency [2] | Potency [3] | Potency [4] | Potency [5]

COC1CC/C=C(\C)C(=O)Nc2cc(O)cc(c2)CC(C)CC(OC)C(O)C(C)/C=C(\C)C1OC(N)=O (stereo not given)
inactive: Potency [1] | Potency [2] | Potency [3] | Potency [4] | Potency [5]

CC[C@@H](C)Nc1cc(C(=O)NC2CC3CC[C@@H](C2)N3c2ccc(C(=O)C3CC3)cn2)c(C)cc1C(N)=O (stereo not given in full)
active: Potency [1] 16.3 µM | Potency [2] 2.55 µM
inactive: Potency [3] | Potency [4] | Potency [5]

COc1cc(C#N)ccc1S(=O)(=O)Nc1ccc2c(c1)cc(C)c(=O)n2C
inactive: Potency [1] | Potency [2] | Potency [3] | Potency [4] | Potency [5]

CC(=O)O[C@H]1CC(C)(C)CC2[C@]13CO[C@@]21CCC2[C@@]4(C)CC[C@H](O[C@@H]5OC[C@H](O[C@@H]6O[C@H](CO)[C@@H](O)[C@H](O)[C@H]6O[C@@H]6OC[C@@H](O)[C@H](O)[C@H]6O)[C@H](O)[C@H]5O[C@@H]5O[C@H](CO)[C@@H](O)[C@H](O)[C@H]5O)[C@@](C)(CO)C4CC[C@@]2(C)[C@]1(C)C[C@H]3O (stereo not given in full)
inactive: Potency [1] | Potency [2] | outcome [3] inactive [at 11.6 µM] | activity change, negative = thiol reactive [4] 28.4% [at 11.5 µM] | activity, negative = inhibition [5] 2.37% [at 11.6 µM]

COc1ccc(Cl)c(Nc2ncnc3cc(OCC4CCN(C)CC4)c(OC)cc23)c1
inactive: Potency [1] | Potency [2] | Potency [3] | Potency [4] | Potency [5]

CN1CCC(c2cn(C)c3ccc(OS(=O)(=O)c4c(F)cccc4F)cc23)CC1
inactive: Potency [1] | Potency [2] | Potency [3] | Potency [4] | Potency [5]

COC(=O)C1=COC(O[C@@H]2O[C@H](CO[C@@H]3O[C@H](COC(=O)/C=C\c4ccc(O)cc4)[C@@H](O)[C@H](O)[C@H]3O)[C@@H](O)[C@H](O)[C@H]2O)C2C(CO)=CCC12 (stereo not given in full)
inactive: Potency [1] | Potency [2] | Potency [3] | Potency [4] | Potency [5]

CNCCN1CCC(c2cc(CN(C)C(=O)c3cccc(Oc4ccccc4)c3)ccn2)CC1
inactive: Potency [1] | Potency [2] | Potency [3] | Potency [4] | Potency [5]

CN1CCN(c2ccc(-c3cccc(CN4CCOCC4)c3)cc2NC(=O)c2c[nH]c(=O)cc2C(F)(F)F)CC1
inactive: Potency [1] | Potency [2] | Potency [3] | Potency [4] | Potency [5]

CC(=O)O[C@H]1CC(C)(C)CC2[C@]13CO[C@@]21CCC2[C@@]4(C)CC[C@H](O[C@@H]5OC[C@H](O[C@@H]6O[C@H](CO)[C@@H](O)[C@H](O)[C@H]6O[C@@H]6OC[C@@H](O[C@@H]7O[C@H](CO)[C@@H](O)[C@H](O)[C@H]7O)[C@H](O)[C@H]6O)[C@H](O)[C@H]5O[C@@H]5O[C@H](CO)[C@@H](O)[C@H](O)[C@H]5O)[C@@](C)(CO)C4CC[C@@]2(C)[C@]1(C)C[C@H]3O (stereo not given in full)
inactive: activity, negative = inhibition [1] 2.15% [at 9.52 µM] | activity change, negative = inhibition [2] 4.48% [at 9.73 µM] | activity change, negative = inhibition [3] 3.87% [at 11.6 µM] | activity change, negative = thiol reactive [4] 133% [at 11.5 µM] | activity, negative = inhibition [5] 2.8% [at 11.6 µM]

Cn1ccc(NC(=O)c2cc(Oc3ccc(C(=O)N4CCC4)c(F)c3)c3c(c2)OC(C)(C)C3)n1
inactive: Potency [1] | Potency [2] | Potency [3] | Potency [4] | Potency [5]

CC(CCC1(O)OC2CC3C4CC=C5C[C@@H](O[C@@H]6O[C@H](CO)[C@@H](O[C@@H]7O[C@@H](C)[C@H](O)[C@@H](O)[C@H]7O)[C@H](O)[C@H]6O[C@@H]6O[C@@H](C)[C@H](O)[C@@H](O)[C@H]6O)CC[C@]5(C)C4CC[C@]3(C)[C@@]2(O)[C@@H]1C)CO[C@@H]1O[C@H](CO)[C@@H](O)[C@H](O)[C@H]1O (stereo not given in full)
inactive: Potency [1] | Potency [2] | outcome [3] inactive [at 11.6 µM] | activity change, negative = thiol reactive [4] 40.3% [at 11.5 µM] | activity, negative = inhibition [5] 0% [at 11.6 µM]

C[C@@H](NC(=O)[C@H](O)c1cc(F)cc(F)c1)C(=O)N[C@@H]1C(=O)N(C)c2ccccc2-c2ccccc21
inactive: Potency [1] | Potency [2] | Potency [3] | Potency [4] | Potency [5]

C/C(=C/C=C\C=C\Cc1cnco1)[C@@H](O)C(C)(C)C(N)=O
inactive: Potency [1] | Potency [2] | Potency [3] | Potency [4] | Potency [5]

CCN(CC)CCCS(=O)(=O)N[C@H](CCc1ccccc1)c1nc(Cc2ccc(Br)cc2)no1
inactive: Potency [1] | Potency [2] | Potency [3] | Potency [4] | Potency [5]

CCC/C=C/C(=O)O[C@H]1CC(C)(C)CC2[C@@]13[C@H](O)C[C@]1(C)[C@@]2(CCC2[C@@]4(C)CC[C@H](O[C@@H]5O[C@H](C(=O)O)[C@@H](O)[C@H](O[C@@H]6O[C@H](CO)[C@H](O)[C@H](O)[C@H]6O[C@@H]6O[C@@H](C)[C@H](O)[C@@H](O)[C@H]6O[C@@H]6OC[C@](O)(CO)[C@H]6O)[C@H]5O[C@@H]5O[C@H](CO)[C@H](O)[C@H](O)[C@H]5O)C(C)(C)C4CC[C@]21C)O[C@H]3O (stereo not given in full)
inactive: outcome [1] inactive [at 9.52 µM] | activity change, negative = inhibition [2] -7.28% [at 9.73 µM] | activity change, negative = inhibition [3] 0.937% [at 11.6 µM] | activity change, negative = thiol reactive [4] 163% [at 11.5 µM] | activity, negative = inhibition [5] 2.33% [at 11.6 µM]

CCCc1cc(C)[nH]c(=O)c1CNC(=O)c1cc(-c2ccnc(N3CCN(C)CC3)c2)cc2c1cnn2C(C)C
inactive: Potency [1] | Potency [2] | Potency [3] | Potency [4] | Potency [5]

C[C@@H]1O[C@@H](O[C@H]2[C@H](O[C@H]3CC[C@@]4(C)C(CC[C@]5(C)C4C=C[C@]46OC[C@@]7(CCC(C)(C)C[C@H]74)[C@@H](O[C@@H]4O[C@@H](C)[C@H](O)[C@@H](O)[C@H]4O)C[C@]65C)[C@]3(C)CO)O[C@H](CO)[C@@H](O)[C@@H]2O[C@@H]2O[C@H](CO)[C@@H](O)[C@H](O)[C@H]2O)[C@H](O)[C@H](O)[C@H]1O (stereo not given in full)
inactive: Potency [1] | Potency [2] | outcome [3] inactive [at 11.6 µM] | activity change, negative = thiol reactive [4] 75.2% [at 11.5 µM] | activity, negative = inhibition [5] 3.17% [at 11.6 µM]

Cc1nc(NC(=O)N2CCC[C@H]2C(N)=O)sc1-c1ccnc(C(C)(C)C(F)(F)F)c1
inactive: Potency [1] | Potency [2] | Potency [3] | Potency [4] | Potency [5]

Source: PubChem BioAssay (NCATS)
